An excerpt weighted towards active compounds, which were near 6.9% of everything screened.
L3MBTL1 inh – L3MBTL1 (human) inhibition. Q9Y468. AID 485360. 230,000 compounds, 0.66% hits. Potency, µM (series often up to 57.1 µM), most hits filed as inhibitors. AlphaScreen L3MBTL1–H3K9me1 peptide binding; further: nearly all actives have a fitted effect of over 60% in size
Target sequence (Q9Y468 whole entry, looked up): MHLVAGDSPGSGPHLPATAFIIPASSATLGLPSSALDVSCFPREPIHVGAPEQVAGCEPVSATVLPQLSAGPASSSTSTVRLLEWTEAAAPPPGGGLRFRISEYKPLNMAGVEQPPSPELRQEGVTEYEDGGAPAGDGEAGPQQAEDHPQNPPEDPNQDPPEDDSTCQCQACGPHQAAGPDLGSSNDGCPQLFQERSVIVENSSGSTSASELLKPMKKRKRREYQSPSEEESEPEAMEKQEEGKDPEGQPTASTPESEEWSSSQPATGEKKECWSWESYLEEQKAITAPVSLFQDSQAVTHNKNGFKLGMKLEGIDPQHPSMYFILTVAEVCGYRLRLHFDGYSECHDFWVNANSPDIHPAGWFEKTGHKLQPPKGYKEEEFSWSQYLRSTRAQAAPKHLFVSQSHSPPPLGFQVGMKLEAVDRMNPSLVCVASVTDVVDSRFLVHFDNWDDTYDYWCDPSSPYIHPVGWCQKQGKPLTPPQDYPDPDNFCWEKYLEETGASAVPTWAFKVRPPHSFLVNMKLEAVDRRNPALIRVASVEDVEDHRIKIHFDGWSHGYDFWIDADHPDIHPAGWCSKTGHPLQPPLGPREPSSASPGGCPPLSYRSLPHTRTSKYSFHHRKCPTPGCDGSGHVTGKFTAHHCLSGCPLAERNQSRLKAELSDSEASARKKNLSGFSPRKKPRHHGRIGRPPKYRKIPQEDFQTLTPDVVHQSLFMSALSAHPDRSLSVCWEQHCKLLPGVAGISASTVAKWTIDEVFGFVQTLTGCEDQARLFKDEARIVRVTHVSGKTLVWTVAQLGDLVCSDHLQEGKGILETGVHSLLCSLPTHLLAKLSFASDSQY
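AlphaScreen assay: L3MBTL1 (50 nM final) was preincubated 30 min at room temperature with biotinylated H3(1-15)K9me1 peptide (75 nM final), then 30 min with library compounds; streptavidin donor and nickel chelate acceptor beads (10 ug/mL final) added, 30 min dark.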
BAZ2B block – inhibitors of human BAZ2B bromodomain | Q9UIF8 | Potency, µM (series often up to 114 µM), most hits filed as inhibitors | AID 504333 | AlphaScreen BAZ2B-H3K14Ac peptide displacement | 360,000 compounds, 4.4% hits; further: nearly all actives have a fitted effect of over 60% in size
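Complex of BAZ2B and biotin-H3K14Ac (50 nM apiece) forms over 30 min at RT, then faces library compounds up to 110 uM for another 30 min; AlphaScreen beads added, 20 min dark incubation, luminescence read.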
PLK1 PBD inh – inhibitors of human PLK1 polo-box domain binding; P53350; Plk1 PBD binding of FITC phosphopeptide, fluorescence polarization; Potency, µM, most hits filed as inhibitors; 360,000 compounds, 2.8% hits; AID 720504; further: series mostly up to about 57 µM; nearly all actives have a fitted effect of over 65% in size
JMJD2A Tudor inh – blocks the human JMJD2A Tudor domain; Potency, µM (series often up to 114 µM), hits mostly inhibitors; 390,000 compounds, 4.4% hits; AlphaScreen JMJD2A-Tudor / H3K4me3 peptide binding; AID 504339; further: nearly all actives have a fitted effect of over 50% in size
VDR inh – vitamin D3 receptor (human) inhibition. P11473. VDR-SRC2-3 peptide fluorescence polarization, 2 h. Potency, µM, actives largely listed as inhibitors. 400,000 compounds, 0.93% hits
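Two reagent solutions held at 4 deg C in the dark were dispensed, compounds pinned at 23 nl, and the mixture incubated 2 h at room temperature. Read-out: fluorescence polarization of VDR–SRC2-3 peptide binding.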
HP1b binding inh – blocks HP1-beta chromodomain binding to methylated histone tails. P83916. AlphaScreen HP1-beta / biotin-H3K9me3 peptide binding. Potency, µM (titrated, usually from 114 µM), hits mostly inhibitors. 390,000 compounds, 0.56% hits; further: nearly all actives have a fitted effect of over 70% in size
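Compound inhibition of the preformed complex between 50 nM HP1-beta and 50 nM biotinylated H3K9me3 peptide was read by AlphaScreen. Buffer was PBS pH 7.4 with 0.01% Tween-20. Incubations ran 30 min at room temperature, with 10 ug/mL donor/acceptor beads.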
Of the large screens only hits and unclear results are named; the others gave an inactive call; ! = a repeat was not active. The call rests on the fitted dose curve; in most records, active means well fitted curve in the direction sought with a large enough effect; inconclusive means small, poorly fitted or top-dose-only effect, or another doubt; inactive means no such curve, though single readings can be large; an effect the other way counts as inactive or inconclusive.

Cc1cc(-c2n[nH]c(=S)o2)c(C)n1-c1ccccc1	BAZ2B block inconclusive, JMJD2A Tudor inh inconclusive
O=C(c1sc(N2CCOCC2)nc1-c1ccccc1)N1CCCCC1	none
CC(=O)c1ccc(NC(=S)N2CCN(S(=O)(=O)c3ccc(F)cc3)CC2)cc1	none (no result: L3MBTL1 inh)
Clc1ccccc1OCc1nnc2n1CCCCC2	none (no result: L3MBTL1 inh)
CC(=O)c1ccc(NC(=O)CCS(=O)(=O)c2ccc3c(c2)n(C)c(=O)c(=O)n3C)cc1	BAZ2B block 79.4µM, JMJD2A Tudor inh 79.4µM
CC(C)=CCC1=C(O)c2ccccc2C(=O)C1=O	VDR inh 25µM (no result: L3MBTL1 inh, BAZ2B block, PLK1 PBD inh, JMJD2A Tudor inh, HP1b binding inh)
COc1ccc(/C=C/C(=O)c2ccc3ccccc3c2O)cc1CN1CCOCC1	BAZ2B block 14µM, JMJD2A Tudor inh inconclusive, HP1b binding inh inconclusive
CCCc1cc(=O)[nH]c(SCC(=O)N2CCN(c3ccccc3)CC2)n1	none (no result: L3MBTL1 inh)
CNCCCNC(=O)c1ccc(/C=N/O)nc1	BAZ2B block 22µM, JMJD2A Tudor inh 20µM (no result: L3MBTL1 inh)
CCOC(=O)C1=C(C)OC(N)=C(C#N)C1c1cccs1 (centres undefined)	none (no result: L3MBTL1 inh)
O=[N+]([O-])c1ccc(Nc2ccc(F)cc2)cc1	none (no result: L3MBTL1 inh)
CN(C(=O)CN1C(=O)/C(=C/c2ccccc2F)SC1=S)C1CCS(=O)(=O)C1 (centres undefined)	BAZ2B block 45µM (no result: L3MBTL1 inh)
COc1cccc(OC)c1C(=O)N1CCN(Cc2ccc3c(c2)OCO3)CC1	BAZ2B block 50µM, JMJD2A Tudor inh 5µM, HP1b binding inh 45µM
Cc1cc(Nc2ccccc2)c2c([N+](=O)[O-])ccc(C)c2n1	L3MBTL1 inh 16µM, BAZ2B block 28µM, JMJD2A Tudor inh 50µM, HP1b binding inh inconclusive
COCCNC(=O)CSc1nnc(NC(=O)C2CC(=O)N(c3ccccc3OC)C2)s1 (centres undefined)	PLK1 PBD inh inconclusive (no result: L3MBTL1 inh)
C=C(CCC(=O)c1ccccc1)C(=O)c1ccccc1	VDR inh 44.7µM
Cc1ccc(C(=O)NC(C)c2ccc3c(c2)OCO3)s1 (centres undefined)	PLK1 PBD inh 12µM, JMJD2A Tudor inh inconclusive, VDR inh inconclusive, HP1b binding inh inconclusive
CCOc1ccccc1NC(=O)CSc1nnc(-c2cnccn2)n1CC	none (no result: L3MBTL1 inh)
C/C(=N/NS(=O)(=O)c1ccc(C)cc1)c1cccc(NC(=O)c2cccc(Cl)c2)c1	none
O=C(NCCOc1ccccc1)C1Nc2ccc(C(F)(F)F)cc2C2c3ccccc3CC12 (centres undefined)	none (no result: L3MBTL1 inh, BAZ2B block)
CSC1=NSC2=NC(=O)/C(=C\c3coc4ccccc4c3=O)C(=N)N12	BAZ2B block inconclusive, PLK1 PBD inh 27µM, VDR inh inconclusive
CC(C)Cn1c(CN2CCN(c3cccc(Cl)c3)CC2)nc2c1c(=O)[nH]c(=O)n2C	JMJD2A Tudor inh inconclusive (no result: L3MBTL1 inh, PLK1 PBD inh)
Cc1ccc(S(=O)(=O)SC/C=C/CSS(=O)(=O)c2ccc(C)cc2)cc1	PLK1 PBD inh 2.7µM, JMJD2A Tudor inh 3.2µM, VDR inh 45µM, HP1b binding inh inconclusive (no result: L3MBTL1 inh, BAZ2B block)
O=C(Nc1ccnn1C1CCN(Cc2cccc(F)c2F)CC1)C1CCCC1	none (no result: L3MBTL1 inh)
Cc1sc2ncnc(Nc3ccc(N4CCOCC4)cc3)c2c1-c1ccccc1	BAZ2B block inconclusive, JMJD2A Tudor inh 35.5µM
CC(=O)c1cccc(OCC(=O)Nc2cccc(C(=O)Nc3c(C)n(C)n(-c4ccccc4)c3=O)c2)c1	PLK1 PBD inh 19µM
CC(O)CNCCCOc1ccc(Cl)cc1C(C)(C)C (centres undefined)	BAZ2B block inconclusive, JMJD2A Tudor inh 0.89µM, HP1b binding inh inconclusive
CCCC(=O)NC(c1ccc(Cl)cc1Cl)c1ccc2cccnc2c1O (centres undefined)	none
Cc1cc(C2=NNC(=NCCc3ccccc3)SC2)c(C)n1CC1CCCO1 (centres undefined)	JMJD2A Tudor inh 50µM, HP1b binding inh inconclusive (no result: L3MBTL1 inh)
CN(C)c1ccc(-c2c(-c3ccc4c(c3)OCO4)noc2-c2ccsc2)cn1	none
Cc1c([C@H]2[C@@H](CC#N)C2(C)C)c2ccccc2n1C	BAZ2B block 22.4µM, JMJD2A Tudor inh inconclusive, HP1b binding inh inconclusive
Cc1cc2c(s1)c1cnn(Cc3c(F)ccc(F)c3Cl)c(=O)c1n2C	none (no result: L3MBTL1 inh, BAZ2B block, PLK1 PBD inh, VDR inh, HP1b binding inh)
O=c1c2ccccc2sn1-c1cc(S(=O)(=O)N2CCOCC2)ccc1N1CCOCC1	BAZ2B block 3.5µM, PLK1 PBD inh 0.84µM, JMJD2A Tudor inh 4µM, VDR inh 18µM!, HP1b binding inh 8.9µM
Cc1cc(C)c(S(=O)(=O)NCC(c2ccc(N(C)C)cc2)N2CCOCC2)c(C)c1 (centres undefined)	BAZ2B block 40µM, JMJD2A Tudor inh 50µM, HP1b binding inh inconclusive (no result: L3MBTL1 inh, PLK1 PBD inh)
O=C(Cn1cc(COc2ccc(Cl)c(Cl)c2)nn1)NS(=O)(=O)c1ccccc1C(F)(F)F	none (no result: L3MBTL1 inh, BAZ2B block, JMJD2A Tudor inh, VDR inh, HP1b binding inh)
CCCCCCSc1ccc([C@H]2N[C@@](C)(C(=O)OC)[C@H]3C(=O)N(CC)C(=O)[C@@H]23)cc1	none
COCCn1c(C)cc(C2=NNC(=Nc3ccc(OC)cc3)SC2)c1C	PLK1 PBD inh inconclusive, JMJD2A Tudor inh inconclusive
Cc1ccc(SC(CC(=O)c2ccc(C)cc2)C(=O)O)cc1 (centres undefined)	PLK1 PBD inh inconclusive, VDR inh 20µM (no result: L3MBTL1 inh)
COc1cccc(C(=O)N(Cc2ccco2)c2ccccn2)c1	none (no result: L3MBTL1 inh, PLK1 PBD inh)
